Assay results from PubChem BioAssay (NCATS).
Inconclusive results are not listed. The source made the active and inactive calls. Calls follow the shape of the dose curve; as a rule, active = well fitted curve in the direction sought with a large enough effect; inconclusive = small, poorly fitted or top-dose-only effect, or another doubt; inactive = no such curve, though single readings can be large; an effect the other way counts as inactive or inconclusive.

Tests used:
[1] = S16 Schwann cell PMP22 intronic element firefly luciferase assay (AID 624032); also: nearly all actives have a fitted effect of over 30% in size
Method in brief: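 Rat S16 Schwann cells stably carrying firefly luciferase driven by a PMP22 intronic element, in 10% FBS, treated 24 h at 37 C. ONE-Glo luminescence normalized to PTC124 control and DMSO (0%); curves classed by r2, magnitude and activity.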

[2] = test system: 7G8; assay: qHTS profiling for inhibitors of Plasmodium falciparum proliferation (AID 504749); also: nearly all actives have a fitted effect of over 60% in size; settings: P. falciparum in erythrocytes, SYBR Green DNA, 72 h; series mostly up to 12.8 µM
Method in brief: (§1)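 P. falciparum-infected erythrocytes (0.3% parasitemia, 2.5% hematocrit) incubated with compound 72 h at 37 C, 5% CO2. Parasite DNA detected by SYBR Green after lysis, overnight at room temperature; normalised to 0.29 uM artemisinin and DMSO.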

[3] = test system: CP260; assay: as above; settings: P. falciparum in erythrocytes, SYBR Green DNA, 72 h; series mostly up to 28.7 µM
Method in brief: as §1

[4] = test system: CP266; assay: as above; settings: P. falciparum in erythrocytes, SYBR Green DNA, 72 h; series mostly up to 12.8 µM
Method in brief: as §1

[5] = test system: CP297; assay: as above; settings: P. falciparum in erythrocytes, SYBR Green DNA, 72 h; series mostly up to 28.7 µM
Method in brief: as §1

[6] = test system: CP305; assay: as above; settings: P. falciparum in erythrocytes, SYBR Green DNA, 72 h; series mostly up to 28.7 µM
Method in brief: as §1

[7] = test system: CP315; assay: as above; settings: P. falciparum in erythrocytes, SYBR Green DNA, 72 h; series mostly up to 28.7 µM
Method in brief: as §1

[8] = test system: CP329; assay: as above; settings: P. falciparum in erythrocytes, SYBR Green DNA, 72 h; series mostly up to 28.7 µM
Method in brief: as §1

[9] = test system: CP335; assay: as above; settings: P. falciparum in erythrocytes, SYBR Green DNA, 72 h; series mostly up to 12.8 µM
Method in brief: as §1

[10] = test system: DIV30; assay: as above; settings: P. falciparum in erythrocytes, SYBR Green DNA, 72 h; series mostly up to 28.7 µM
Method in brief: as §1

[11] = test system: FAB9; assay: as above; settings: P. falciparum in erythrocytes, SYBR Green DNA, 72 h; series mostly up to 28.7 µM
Method in brief: as §1

[12] = test system: GB4; assay: as above; settings: P. falciparum in erythrocytes, SYBR Green DNA, 72 h; series mostly up to 28.7 µM
Method in brief: as §1

[13] = test system: PC49; assay: as above; settings: P. falciparum in erythrocytes, SYBR Green DNA, 72 h; series mostly up to 28.7 µM
Method in brief: as §1

[14] = test system: AA1029; assay: as above; settings: P. falciparum in erythrocytes, SYBR Green DNA, 72 h; series mostly up to 28.7 µM
Method in brief: as §1

[15] = test system: CP185; assay: as above; settings: P. falciparum in erythrocytes, SYBR Green DNA, 72 h; series mostly up to 28.7 µM
Method in brief: as §1

[16] = test system: CP191; assay: as above; settings: P. falciparum in erythrocytes, SYBR Green DNA, 72 h; series mostly up to 28.7 µM
Method in brief: as §1

[17] = test system: CP238; assay: as above; settings: P. falciparum in erythrocytes, SYBR Green DNA, 72 h; series mostly up to 28.7 µM
Method in brief: as §1

[18] = test system: CP247; assay: as above; settings: P. falciparum in erythrocytes, SYBR Green DNA, 72 h; series mostly up to 28.7 µM
Method in brief: as §1

[19] = test system: TAB109; assay: as above; settings: P. falciparum in erythrocytes, SYBR Green DNA, 72 h; series mostly up to 12.8 µM
Method in brief: as §1

[20] = test system: TAB165; assay: as above; settings: P. falciparum in erythrocytes, SYBR Green DNA, 72 h; series mostly up to 28.7 µM
Method in brief: as §1

Measured: Potency
Potency is read from the fitted curve at half-maximal effect.

CC1=C2[C@@H]3OC(=O)[C@@H](C)[C@@H]3CC[C@]2(C)C=CC1=O
inactive: [1] | [2] | [3] | [4] | [5] | [6] | [7] | [8] | [9] | [10] | [11] | [12] | [13]

CC(C)N(CC[C@@](C(N)=O)(c1ccccc1)c1ccccn1)C(C)C
inactive: [1] | [2] | [14] | [15] | [16] | [17] | [18] | [3] | [4] | [5] | [6] | [7] | [8] | [9] | [10] | [11] | [13] | [19] | [20]

COc1cc2c(cc1OC)[C@@]13CCN4CC5=CCOC6CC(=O)N2C1[C@H]6[C@@H]5C[C@@H]43 (stereo partly drawn)
inactive: [1] | [2] | [14] | [15] | [16] | [17] | [18] | [3] | [4] | [5] | [6] | [7] | [8] | [9] | [10] | [11] | [12] | [13] | [19] | [20]

CNC[C@H](O)c1ccc(O)cc1
inactive: [1] | [2] | [14] | [15] | [16] | [17] | [18] | [3] | [4] | [5] | [6] | [7] | [8] | [9] | [10] | [11] | [12] | [13] | [19] | [20]

CCC(C)C1O[C@]2(C=CC1C)CC1CC(C/C=C(\C)[C@H](OC3CC(OC)C(O[C@H]4CC(OC)[C@@H](O)C(C)O4)C(C)O3)[C@@H](C)/C=C/C=C3\COC4C(O)C(C)=C[C@H](C(=O)O1)[C@@]34O)O2 (stereo partly drawn)
active: [2] 10 µM | [14] 11.2 µM | [15] 11.2 µM | [16] 7.94 µM | [18] 8.91 µM | [5] 13.5 µM | [6] 12 µM | [8] 9.53 µM | [9] 6.75 µM | [12] 13.5 µM | [19] 8.91 µM | [20] 12.6 µM

CC(=O)O[C@H]1CC[C@@]2(C)C(=CC[C@@H]3[C@H]2CC[C@]2(C)C(=O)CC[C@H]32)C1
inactive: [1] | [2] | [14] | [15] | [16] | [17] | [18] | [3] | [4] | [5] | [6] | [7] | [8] | [9] | [10] | [11] | [12] | [13] | [19] | [20]

O=C1C=C2C=CC3C[C@@]2(O1)C1CCCCN31 (stereo partly drawn)
active: [1] 0.51 µM | [2] 8.91 µM | [14] 12.6 µM | [16] 10 µM | [17] 11.2 µM | [18] 11.2 µM | [3] 6.31 µM | [4] 10.7 µM | [5] 12 µM | [7] 16.9 µM | [10] 13.5 µM | [13] 10 µM | [19] 5.01 µM | [20] 11.2 µM

CN[C@@H](C)[C@H]1CC[C@@H](N)[C@@H](O[C@@H]2[C@@H](O)[C@@H](O[C@H]3OC[C@@](C)(O)[C@@H](NC)[C@@H]3O)[C@H](N)C[C@@H]2N)O1 (tested in a mixture with another compound)
inactive: [1] | [2] | [14] | [15] | [16] | [17] | [18] | [3] | [4] | [5] | [6] | [7] | [8] | [9] | [10] | [11] | [12] | [13] | [19] | [20]

O=c1ccc2cc(O[C@H]3O[C@@H](CO)[C@@H](O)[C@@H](O)[C@@H]3O)c(O)cc2o1
inactive: [1] | [2] | [14] | [15] | [16] | [17] | [18] | [3] | [4] | [5] | [6] | [7] | [8] | [9] | [10] | [11] | [12] | [13] | [19] | [20]

CC([C@H](O)c1ccccc1)N(C)C (stereo partly drawn)
active: [2] 11.2 µM
inactive: [1] | [14] | [15] | [16] | [17] | [18] | [3] | [4] | [5] | [6] | [7] | [8] | [9] | [10] | [11] | [13] | [19] | [20]

CNc1ccc(C(=O)CC(O)CCC(C)C2OC(=O)CC(O)CC(=O)CC(O)CC(O)CC(O)CC(O)CC3(O)CC(O)C(C(=O)OC)C(CC(O[C@@H]4OC(C)C(O)C(N)C4O)/C=C/C=C/C=C/C=C/C=C/C=C/C=C/C2C)O3)cc1 (stereo partly drawn)
inactive: [2] | [14] | [15] | [16] | [17] | [18] | [4] | [5] | [6] | [7] | [8] | [9] | [10] | [11] | [12] | [13] | [19] | [20]

CC[C@@H]1[C@@H]2C[C@H]3[C@H]4N(C)c5ccccc5[C@@]45C[C@@H]([C@@H]2[C@@H]5O)N3[C@H]1O
inactive: [1] | [14] | [15] | [16] | [17] | [18] | [3] | [4] | [5] | [6] | [7] | [8] | [9] | [10] | [11] | [12] | [19] | [20]

Clc1ccc([C@@H](OCCN2CCCCC2)c2ccccc2)cc1
active: [2] 3.55 µM | [3] 3.16 µM | [12] 5.73 µM
inactive: [1] | [15] | [17] | [4] | [5] | [7] | [8] | [11]

C[C@@H]1O[C@H](O[C@@H]2C=C3CC[C@H]4[C@@H](CC[C@]5(C)[C@@H](c6ccc(=O)oc6)CC[C@]45O)[C@@]3(C)CC2)[C@@H](O)[C@H](O)[C@@H]1O
inactive: [2] | [14] | [15] | [16] | [17] | [18] | [3] | [4] | [5] | [6] | [7] | [8] | [9] | [10] | [11] | [12] | [13] | [19] | [20]

COc1cc(N)c(Cl)cc1C(=O)N[C@@H]1CN2CCC1CC2
inactive: [1] | [2] | [14] | [15] | [16] | [17] | [18] | [3] | [4] | [5] | [6] | [7] | [8] | [9] | [10] | [11] | [12] | [13] | [19] | [20]

CC[C@@]1(c2ccc(N)cc2)CCC(=O)NC1=O
inactive: [1] | [2] | [14] | [15] | [16] | [17] | [18] | [3] | [4] | [5] | [6] | [7] | [8] | [9] | [10] | [11] | [12] | [13] | [19] | [20]

C=CC1CN2CCC1CC2C(OC(=O)OCC)c1ccnc2ccc(OC)cc12 (stereo not drawn)
inactive: [1] | [13]
active: [2] 2.51 µM | [14] 5.01 µM | [15] 8.91 µM | [16] 5.01 µM | [17] 8.91 µM | [18] 7.94 µM | [3] 10 µM | [6] 9.53 µM | [9] 9.53 µM | [10] 9.53 µM | [11] 10 µM | [12] 4.78 µM | [19] 4.47 µM | [20] 0.501 µM

CC(C)CC(CN)CC(=O)O (stereo not drawn)
inactive: [1]

CNC(C)[C@@H](O)c1ccccc1 (stereo partly drawn)
inactive: [1] | [14] | [15] | [16] | [17] | [18] | [3] | [4] | [6] | [7] | [8] | [9] | [10] | [11] | [12] | [13] | [19] | [20]
